# Laboratory results reported in article PMC4336329 (PLoS ONE, 2015).
# The campaign covered roughly 310,000 compounds. About 14,000 (4.5%) showed an effect of 50% or more. The effect is printed as a negative number. Only a selection was taken, and strong results are over-represented in it overall.
# Target: human ether-à-go-go-related gene (hERG) potassium channel (human, UniProt Q12809)
# Test: primary screen, population patch clamp on CHO cells stably expressing hERG; higher = less effect of the substance
# 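Note: peak tail current of the secondary pulse compared with the same well before compound.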
# Sequence of human ether-à-go-go-related gene (hERG) potassium channel (Q12809 whole entry, looked up): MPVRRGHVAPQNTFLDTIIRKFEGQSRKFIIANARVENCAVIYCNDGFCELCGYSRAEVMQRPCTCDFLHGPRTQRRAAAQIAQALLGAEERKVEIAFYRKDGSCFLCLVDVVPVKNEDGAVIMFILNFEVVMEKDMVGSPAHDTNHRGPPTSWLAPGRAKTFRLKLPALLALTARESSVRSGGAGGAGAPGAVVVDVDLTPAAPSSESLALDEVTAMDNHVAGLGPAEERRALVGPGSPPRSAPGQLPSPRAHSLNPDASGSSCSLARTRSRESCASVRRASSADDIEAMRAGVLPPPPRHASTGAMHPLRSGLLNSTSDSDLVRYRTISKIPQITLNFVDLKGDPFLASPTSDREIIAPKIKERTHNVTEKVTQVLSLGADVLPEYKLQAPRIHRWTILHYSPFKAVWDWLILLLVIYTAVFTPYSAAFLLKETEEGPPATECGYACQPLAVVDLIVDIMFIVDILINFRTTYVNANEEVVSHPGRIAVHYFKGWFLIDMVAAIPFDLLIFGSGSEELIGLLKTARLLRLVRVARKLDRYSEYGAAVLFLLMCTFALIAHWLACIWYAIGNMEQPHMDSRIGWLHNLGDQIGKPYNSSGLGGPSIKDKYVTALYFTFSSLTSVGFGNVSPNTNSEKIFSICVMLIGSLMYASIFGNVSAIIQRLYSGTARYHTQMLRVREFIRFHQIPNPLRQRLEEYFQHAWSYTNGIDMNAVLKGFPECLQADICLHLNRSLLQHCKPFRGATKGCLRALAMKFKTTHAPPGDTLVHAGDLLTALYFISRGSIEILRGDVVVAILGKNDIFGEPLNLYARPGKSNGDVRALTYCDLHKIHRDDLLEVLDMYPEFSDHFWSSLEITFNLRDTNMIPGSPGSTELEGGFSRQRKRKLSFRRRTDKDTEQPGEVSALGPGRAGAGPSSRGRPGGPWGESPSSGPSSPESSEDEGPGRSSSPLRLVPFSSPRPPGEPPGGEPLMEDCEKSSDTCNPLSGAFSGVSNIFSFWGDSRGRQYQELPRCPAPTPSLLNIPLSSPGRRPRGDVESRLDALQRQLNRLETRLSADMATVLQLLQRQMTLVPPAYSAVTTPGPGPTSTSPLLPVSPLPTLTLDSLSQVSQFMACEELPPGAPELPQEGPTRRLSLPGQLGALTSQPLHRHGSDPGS
row,Compound,"hERG current change (%, negative = inhibition) at 10uM [%]"
1,O=S(=O)(NCCCc1ccccc1)c1ccc(Br)cc1,-9.3
2,c1ccc2c(c1)CC1(CCCC1)n1nnnc1-2,-19.4
3,CCOc1cc(NS(=O)(=O)c2ccc(NC(C)=O)cc2)c(OCC)cc1NC(=O)C(C)C,10.3
4,Br.COc1ccc(CNCc2ccc(F)cc2)c(OC)c1,-79
5,COc1ccc(CCNC(=O)C(=O)NCC2OCCN2S(=O)(=O)c2ccc(OC)cc2)cc1 (stereo not drawn),-47.3
6,Cn1c(=O)[nH]c(=O)c2c1nc(N1CCN(Cc3ccccc3)CC1)n2CCSc1ncccn1,-25.7
7,CC(=O)N(C)c1ccc(NC(=O)Nc2cccc3ccccc23)cc1,-2.88
8,COc1ccc(S(=O)(=O)N2CCN(Cc3ccc4c(c3)OCO4)CC2)cc1F,-30.5
9,Cc1ccc(N2C(=O)NC(=O)C(CCc3ccccn3)(Cc3ccc(F)cc3)C2=O)cc1 (stereo not drawn),12.9
10,Cc1ccc2cc(C)c3nnc(SCC(=O)Nc4nc5c(s4)CCCC5)n3c2c1C,-53.8
11,O=C(C1CCCCN1S(=O)(=O)c1ccccc1)N1CCCCC1 (stereo not drawn),-1.03
12,C#CCOCCOCCOCCNc1nc(N2CCN(C(=O)[C@H](C(C)C)n3cc(CCO)nn3)CC2)nc(N2CCN(C(=O)[C@H](C(C)C)n3cc(CCO)nn3)CC2)n1,2.97
13,CCOC(=O)c1ccccc1NC(=O)COC(=O)CN1C(=O)C2CC=CCC2C1=O (stereo not drawn),-2.8
14,COc1ccc(C2CC(c3cccs3)=NN2C(=O)CN2CCCCC2)cc1 (stereo not drawn),-71.9
15,C#CCOCCOCCOCCNc1nc(N2CCN(C(=O)Cn3cc(CCO)nn3)CC2)nc(N2CCN(C(=O)[C@H]([C@@H](C)O)n3cc(CCCC[NH3+])nn3)CC2)n1.[Cl-],12.3
16,COc1ccc(C2C(C#N)=C(SC)NC3=C2C(=O)CC(C)(C)C3)cc1 (stereo not drawn),-15.4
17,CN(C)CCNc1ccc(Cl)cc1[N+](=O)[O-],-18.7
18,COCCn1nnnc1C(c1cccc(C#N)c1)N1CCCCCC1.Cl (stereo not drawn),-56.6
19,CN(C)c1ccc(NC(=O)Nc2csc3ccccc23)cc1,18.4
20,CCOc1ccccc1CN1CCN(Cc2[nH]c3ccccc3c2C)CC1CCO (stereo not drawn),-62.3
21,Cn1nnnc1SCc1cc(=O)[nH]c2ccccc12,2.31
22,Cc1cccn2c(=O)c3cc(C(=O)NCc4ccco4)c(=N)n(CCc4ccccc4)c3nc12,-76.5
23,COC(=O)c1ccc(NC(=O)CN2CCN(c3ccc(Cl)cc3)CC2)cc1,11.9

row,Compound,"hERG current change (%, negative = inhibition) at 10uM [%]"
1,CCCn1c(SCC(=O)Nc2c(C)cccc2CC)nnc1C(C)C,3.71
2,Cn1c(=O)n(C)c2cc([N+](=O)[O-])c(N3CCN(C(=O)c4ccccc4)CC3)cc21,-36.1
3,Nc1ncc([N+](=O)[O-])s1,19.6
4,O=C(Cc1ccccc1)N1CCN(Cc2ccc(F)cc2)CC1.O=C(O)C(=O)O,2.38
5,Nc1cccc2c1C(=O)N(CCOc1ccccc1F)C2=O,20.2
6,CN1CCN(CC(=O)Nc2nc(-c3ccccc3)cs2)CC1,-40.4
7,C=CCNC(=O)CN1N=C(c2ccc(C)cc2)CCC1=O,-44.3
8,Cn1c(=O)[nH]c(=O)c2c1nc(Br)n2CC(O)COc1ccc(Cl)cc1 (stereo not drawn),-63.6
9,COc1ccc(OCCOC(=O)c2cc(S(=O)(=O)N3CCOCC3)c(Cl)cc2Cl)cc1,-17.7
10,O=C(CCC(=O)c1cccs1)Nc1ccccc1F,3.01
11,O=C1CCCC2=C1C(c1ccccc1)n1c(s/c(=C/c3cccc(F)c3)c1=O)=N2 (stereo not drawn),16
12,COc1cccc(C(=O)NC(=S)N2CCN(c3ccc(C(F)(F)F)cc3[N+](=O)[O-])CC2)c1,1.6
13,Cc1nc2cc(NS(=O)(=O)c3cccc(F)c3)ccc2s1,7.97
14,COc1cc(NC(=O)c2cc3ccccc3o2)c(OC)cc1Cl,16.3
15,CC(=O)OCC(OC(C)=O)C(OC(C)=O)C(OC(C)=O)C(=O)Nc1ccccc1 (stereo not drawn),16.6
16,O=S(=O)(c1ccc2c(c1)OCCO2)N1CCC(n2cnc3cc(F)ccc32)CC1,-62.4
17,COc1ccc(/C=C/C=N/NC(=O)COc2ccc(OC)cc2)cc1,1.85
18,COc1ccc(CCC(=O)OCC(=O)c2c(N)n(CC(C)C)c(=O)n(C)c2=O)cc1,-33.4
19,O=C(CN1CCN(CC(=O)Nc2ccc(-c3ccccc3)cc2)CC1)Nc1ccc(F)cc1,-66.2
20,CN1CCN(C2Cc3cc(F)ccc3Sc3ccc(Cl)cc32)CC1.O=C(O)/C=C\C(=O)O (stereo not drawn),-44.8
21,CC(=O)N1CCC2(CC1)CC(=O)c1cc(OCC(=O)N3CCOCC3)ccc1O2,-10.6
22,Cc1ccc2oc(C(=O)N3CCN(Cc4ncccc4C)CC3)c(C)c2c1,-78.3
23,COc1ccc(NS(=O)(=O)c2cccc3nsnc23)cc1Cl,11.2

row,Compound,"hERG current change (%, negative = inhibition) at 10uM [%]"
1,O=C(COc1ncnc2ccccc12)NCCc1ccc(F)cc1,-6.11
2,CCOc1ncccc1C(=O)Nc1cccc(-c2nnc3n2CCCCC3)c1,-19.6
3,COc1cccc(C(=O)NCCSCc2c(F)cccc2Cl)c1,-29
4,COc1ccc(N2CCN(C(CNC(=O)OCc3ccccc3)c3ccco3)CC2)cc1 (stereo not drawn),-27.4
5,CCN1CC(CN(C)Cc2cn(-c3ccc(C)cc3)nc2-c2cccc(C)c2)CC1=O (stereo not drawn),-60.5
6,CCCNc1nc2c(c(=O)[nH]c(=O)n2C)n1CCC(C)C,-0.274
7,COc1ccccc1C(=O)Nc1cc2c(cc1C(=O)O)OCCCO2,-2.13
8,CCOC(=O)c1[nH]ncc1CN1CCC(Cc2ccccc2)(C(=O)OCC)CC1,-35.3
9,O=C1Nc2cc(C(=O)NCCCN3CCOCC3)ccc2S/C1=C/c1cccc(Cl)c1,9.36
10,Fc1ccccc1NC(=S)Nc1cccc2cnccc12,46.8
11,CC1(C(=O)N2CCN(c3ccccc3)CC2)CC1(Cl)Cl (stereo not drawn),6.47
12,C=CCn1c(=O)c(C=Nc2cccc([N+](=O)[O-])c2)c(O)n(CCCC)c1=O,-55
13,COc1cc(Nc2cc(C)nc3ncnn23)cc(OC)c1,-8.29
14,O=C(OCc1csc(-c2ccccc2)n1)c1ccccc1O,29.6
15,CN(C)S(=O)(=O)c1ccc2c(c1)c(=O)c(C(=O)NCCCN1CCCCCC1)cn2C,-4.72
16,Cn1c(-[n+]2c(-c3ccccc3)cc(-c3ccccc3)cc2-c2ccccc2)nc2cc([N+](=O)[O-])ccc21.[I-],-12.2
17,CCc1cccc(NC(=O)c2cccc3c2C(=O)N(CC2CCCO2)C3)c1 (stereo not drawn),-72.2
18,O=C(NC1CCCC1)C(c1cccs1)N(C(=O)c1ccco1)c1ccc2c(c1)OCO2 (stereo not drawn),-33.5
19,O=C(c1ccc([N+](=O)[O-])cc1)N1CCN=C1SCc1ccccc1,-72.2
20,CCOC(=O)C1CCN(C(=O)Cn2cnc3sc(C)c(S(=O)(=O)N4CCOCC4)c3c2=O)CC1,-14
21,COc1ccc(-c2cc(=O)oc3cc(OCC(C)=O)ccc23)cc1,-74.6
22,CCOC(=O)c1c(C)nc(C)c(C(=O)OCC)c1-c1ccc(Br)cc1,-29.7
23,CC(C)(O)C#Cc1ccc(CN2CCN(Cc3ccsc3)C(CCO)C2)cc1 (stereo not drawn),-21.6

row,Compound,"hERG current change (%, negative = inhibition) at 10uM [%]"
1,COc1ccc(C2C(C#N)=C(N)Oc3c2c(C)nn3-c2ccccc2)cc1Cn1nc(C)c([N+](=O)[O-])c1C (stereo not drawn),-4.96
2,CC(CC(=O)N1CCN(c2ccc(C(F)(F)F)cn2)CC1)n1ccnc1 (stereo not drawn),-66.2
3,Cc1ccc(NC(=O)c2nc[nH]c2C(=O)N2CCN(c3ccccc3)CC2)cc1,8.53
4,Cc1ccc(NC(=O)c2sc3nc(N4CCOCC4)c4c(c3c2N)CC(C)(C)OC4)cc1,5.7
5,Cc1nc2ccc(NC(=O)c3cccs3)cc2s1,19.8
6,S=c1[nH]nc(-c2ccc(Cl)cc2Cl)n1-c1ccc2c(c1)OCCO2,6.46
7,Cc1ccc(SCC(=O)OCC(=O)NCc2cccs2)cc1,5.8
8,COc1ccc2oc(=O)c(C(=O)N3CCCc4ccccc43)cc2c1,-63.1
9,COc1ccc(CNS(=O)(=O)c2cc(-c3cc(C)no3)ccc2OC)cc1OC,2.57
10,CCNC(=O)c1c(NC(=O)c2cc(-c3cc(C)ccc3O)n[nH]2)sc2c1CCCC2,30.5
11,CCN(CC)S(=O)(=O)c1ccc(Cl)c(C(=O)Oc2cccnc2)c1,-36.8
12,Brc1ccc(OCc2ccccc2)c(CNCc2ccncc2)c1.Cl,-19.9
13,COc1ccc(CCNC(=O)C(=O)c2c(C)[nH]c3ccccc23)cc1,6.09
14,COc1cc(C(C)=O)ccc1OC(=O)C(C)N1C(=O)c2ccccc2C1=O (stereo not drawn),-13
15,Cc1ccc(S(=O)(=O)NC(CC(C)C)C(=O)NCC(C)(C)N2CCOCC2)cc1 (stereo not drawn),11.6
16,O=C(CCC1CCCC1)N1CCC(N2CCN(c3ccccc3)CC2)CC1,-66.6
17,CCOc1ccc(-c2c(C(=O)N/N=C(\C)c3cccs3)nnn2-c2nonc2N)cc1,12.9
18,Cc1ccc(NC(=O)c2ccco2)cc1NC(=O)CSc1nnc(-c2cccs2)n1C,-38
19,COc1ccc(-c2nnn(Cc3nn[nH]n3)n2)cc1OC,3.25
20,CN(CC(=O)N1CCCCCC1)S(=O)(=O)c1ccc(Br)s1,-9.92
21,CCOc1ccc(N(C)S(=O)(=O)c2ccc(-c3ccc(=O)[nH]n3)s2)cc1,-15.6
